In all, about 68,000 sequences were measured (“fluorescence intensity (a.u.)”: median about 9,100, highest 2% from about 16,000 on). The list comes from a sample in which the highest values are over-represented; it also holds similar and randomly drawn sequences.

OsWRKY34, sequence (Q0JBA9 entry or part of it): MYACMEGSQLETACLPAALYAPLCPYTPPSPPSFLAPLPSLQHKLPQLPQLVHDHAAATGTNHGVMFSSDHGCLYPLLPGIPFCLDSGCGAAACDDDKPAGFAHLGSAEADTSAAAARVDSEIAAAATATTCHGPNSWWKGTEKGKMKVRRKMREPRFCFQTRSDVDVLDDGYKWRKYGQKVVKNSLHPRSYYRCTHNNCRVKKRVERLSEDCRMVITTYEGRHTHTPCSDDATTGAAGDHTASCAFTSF

The test has as its target OsWRKY34 (Oryza sativa, UniProt Q0JBA9 1-250). As to the kind of experiment: protein-binding microarray (RPBM); PBS, 2% BSA, 51.3 ng/ul salmon testes DNA, 50 uM zinc acetate, 200 nM TF, 25 C, 1 h; high values mean tight binding. The following applies: protein: recombinant; tags: N-terminal polyhistidine and DsRed monomer fusion (pET32a); label: CyDye5-dUTP incorporated in the synthesized complementary strand; 3' TTTTT single-stranded linker to array surface; dsDNA, one strand shown. In a few lines: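 Binding signal is defined as the fluorescence intensity of each feature in arbitrary units, read on an Axon 4000B scanner. Transcription factors with N-terminal polyhistidine and DsRed fusions came from E. coli BL21-CodonPlus and were purified on Ni–NTA. They were incubated at 200 nM for 1 h at 25 °C on a custom Agilent array that had been made double-stranded with Cy5-dUTP, with 50 µM zinc acetate present, and the array was washed.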
As for “TCTTCGTCGACACCACCCCAGCCGGTGTCCCCACGCGCTCCGGAGTCACCTAGTGCAG”, the binding signal is 10100 fluorescence intensity (a.u.). As for “GGGTAGGAGGAGGTAATTGAGAGGTAATTCCTCCTTTAATCGGAGTCACCTAGTGCAG”, the figure is 9220 fluorescence intensity (a.u.); as for “CACTCCGCTGCCGCCCGCCGGAAGGGGAGGGGAGGAGGGGCGGAGTCACCTAGTGCAG”, 11700 fluorescence intensity (a.u.); as for “GCTGGGTTTGTGGGTTTTCTCATAAGTTTAATCTCTATATCGGAGTCACCTAGTGCAG”, 17400 fluorescence intensity (a.u.). As for “ATCCCCACCGTTGACCGAAGTTGACCTCCAAGAATCCTGACGGAGTCACCTAGTGCAG”, the figure is 13800 fluorescence intensity (a.u.).

As to “GCTAGCTGGATTGGTGGGTGGGCGCGTCAAGAAGGGGATGCGGAGTCACCTAGTGCAG”, the binding signal was 9830 fluorescence intensity (a.u.). On to “GAGGTGTGTGTTCGTAGAGATGAGTGCGTGCGCGTTGTGACGGAGTCACCTAGTGCAG”, for which the binding signal was 9140 fluorescence intensity (a.u.). As for “TAATGGAAAAAATTGTTTAAAAAAGGTCAAATAGTAAAAACGGAGTCACCTAGTGCAG”, the figure is 58800 fluorescence intensity (a.u.). The same measure for “CCGCCGCCGTTCCGTTTTTTCTCTCTCGCGCCGCCGCCAGCGGAGTCACCTAGTGCAG”: 17300 fluorescence intensity (a.u.); for “GTTGTTTGGTTGCGTGAGGAGAGGAGGAGGAGGAGGAGGACGGAGTCACCTAGTGCAG”: 8200 fluorescence intensity (a.u.). The same measure for “AAGAAATCTTCCCTGTCCTACCTTTTCTTCTCACTGTATGCGGAGTCACCTAGTGCAG”: 8860 fluorescence intensity (a.u.); for “GCTGCGGCCGTCAACGTGGTCGTCGTCTCCGCGGCCGCCGCGGAGTCACCTAGTGCAG”: 46900 fluorescence intensity (a.u.).

On to “ACTTAATCCATTTTCTTTTCTTCTCCTATTTTTCCATCAACGGAGTCACCTAGTGCAG”, for which the binding signal was 9970 fluorescence intensity (a.u.).

As for “CCCGCACCGCAACACGCACACCCACGCGCACGCACAAACCCGGAGTCACCTAGTGCAG”, the binding signal is 8060 fluorescence intensity (a.u.).

Regarding “AGATGAGAGGTTTGGTTGGTTGGATGGTGGGGAGCGCCCGCGGAGTCACCTAGTGCAG”, the binding signal was 10400 fluorescence intensity (a.u.). As for “CTAGGACATCATTTTGTTTGTCGTGTGTGCGCAACTGTTTCGGAGTCACCTAGTGCAG”, the figure is 8160 fluorescence intensity (a.u.); as for “GACTTTTTTAAACATATTTGACCGTTCGTTTTATTCAAAACGGAGTCACCTAGTGCAG”, 8190 fluorescence intensity (a.u.); as for “ATGTGGTTTGGTGAGCGCCGCTGTGCCCACCTAACCCACACGGAGTCACCTAGTGCAG”, 27300 fluorescence intensity (a.u.). The same measure for “TACGAGCTTCTCCTCCTCCGCTGGTCATCATCCTACCTGTCGGAGTCACCTAGTGCAG”: 8440 fluorescence intensity (a.u.); for “AAAGGTGAGTAGTGGTTTCTGGGTTGCGTCTCCCTTTTTCCGGAGTCACCTAGTGCAG”: 12600 fluorescence intensity (a.u.); for “CTTTTCTCCTTCGGCTATAGTGTCACTGTCCTCGCCTTCTCGGAGTCACCTAGTGCAG”: 15700 fluorescence intensity (a.u.).

For “ATCCTATATTTGTTGCAGTTCATTCATTTCATCACCAGTTCGGAGTCACCTAGTGCAG”, the binding signal was 8840 fluorescence intensity (a.u.). Turning to “AAAATCTCCTACTAGCTCACTTCACAATGGATCAAACAAACGGAGTCACCTAGTGCAG”, the binding signal was 8230 fluorescence intensity (a.u.). As for “ATTCTGTTATGAACTATGTAAACCTTCTCATGTATATTCACGGAGTCACCTAGTGCAG”, the figure is 8840 fluorescence intensity (a.u.); as for “GAGTAGTTCGCTTTGGCAGTATGGCATTTGTACACGCTCACGGAGTCACCTAGTGCAG”, 8660 fluorescence intensity (a.u.). For “GTCTCCATTGCACCCACGTTGGATCCGCCCTTGCACATGGCGGAGTCACCTAGTGCAG”, the binding signal is 8470 fluorescence intensity (a.u.). Take “GGATTTTGACTTTTTACTTGCACTGTTTGACTATTCGTCTCGGAGTCACCTAGTGCAG”: the binding signal is 18600 fluorescence intensity (a.u.). As for “CTCGTCTGTTTTGTTTTCCCCTCCGACTCCGACTCCGATCCGGAGTCACCTAGTGCAG”, the figure is 8180 fluorescence intensity (a.u.); as for “CAATGTTGTCTTGACTTTTTTTTAACGTTTAACCATTTGTCGGAGTCACCTAGTGCAG”, 8940 fluorescence intensity (a.u.). As for “AAGGGTGTATTTATTGGTGCAATAGCGTTTTTGTTTGACCCGGAGTCACCTAGTGCAG”, the figure is 8690 fluorescence intensity (a.u.). As for “TGTGAGGTGGGGTCGGGGTGGAAGTGGGTGAGGAGGGGTGCGGAGTCACCTAGTGCAG”, the figure is 21700 fluorescence intensity (a.u.).

On to “ATTTAGGGAAATTATAACCATGCCACTCTGTCGTGTTTTCCGGAGTCACCTAGTGCAG”, for which the binding signal was 9180 fluorescence intensity (a.u.). Regarding “TGACGCCGTTGACTTTTTATCTAATGTTTGACTATTCGTCCGGAGTCACCTAGTGCAG”, the binding signal is 43500 fluorescence intensity (a.u.).

In the case of “TTGTCGTGTCACCTCCATTCTCACCCAACTTCCTTACCTACGGAGTCACCTAGTGCAG”, the binding signal was 13300 fluorescence intensity (a.u.). The same measure for “GGCCCACCGTCGCACTCGCGCCTTCCGCTGCTCCGTTGCCCGGAGTCACCTAGTGCAG”: 8880 fluorescence intensity (a.u.).

Take “AGATGACGCCGTTGACTTTTTCTTACATATTTGACCATTCCGGAGTCACCTAGTGCAG”: the binding signal is 25400 fluorescence intensity (a.u.). For the sequence “ATTCTTCATTCTTTTTGTGTGTGTTTCAGTGTGTTTGTTTCGGAGTCACCTAGTGCAG”, the binding signal is 15800 fluorescence intensity (a.u.). The same measure for “GCATCCTAACATCCCGCCGAAGGACCTTTTCAACCTCATCCGGAGTCACCTAGTGCAG”: 8300 fluorescence intensity (a.u.); for “AGGTGTGTATCGTACCGTGGCGGGCGCTTTCCTGGTGGGGCGGAGTCACCTAGTGCAG”: 10200 fluorescence intensity (a.u.); for “TTGTAGTCCGCTGCTTTCCCTTTCTTTTATCTTCTCTTTCCGGAGTCACCTAGTGCAG”: 8450 fluorescence intensity (a.u.). As for “AATACTACCTCCGTTTTAAAATGTTTGACGCCGTTGATATCGGAGTCACCTAGTGCAG”, the figure is 8440 fluorescence intensity (a.u.); as for “AGTAGTCTCCGTCTTCGTCCTCTTCCTTCTTGTTTAATAACGGAGTCACCTAGTGCAG”, 8930 fluorescence intensity (a.u.).

These data come from publication PMC7819943, “Rice protein-binding microarrays: a tool to detect cis-acting elements near promoter regions in rice”.
